Measured values as given in ChEMBL document CHEMBL1961873, “Compounds: GSK PKIS; Assays: Nanosyn kinase panel” (2012).
Several values for one entry are separate records, joined by “and”; a condition that tells them apart may be missing. Identical values can stand only once.

How the values were obtained:
[1] = target: T1, Mitogen-activated protein kinase 12 (Homo sapiens) (UniProt P53778); details: at 1 µM;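 note: values are averaged p38gamma kinase inhibition readings, compounds tested at 1 µM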
T1 sequence (whole entry): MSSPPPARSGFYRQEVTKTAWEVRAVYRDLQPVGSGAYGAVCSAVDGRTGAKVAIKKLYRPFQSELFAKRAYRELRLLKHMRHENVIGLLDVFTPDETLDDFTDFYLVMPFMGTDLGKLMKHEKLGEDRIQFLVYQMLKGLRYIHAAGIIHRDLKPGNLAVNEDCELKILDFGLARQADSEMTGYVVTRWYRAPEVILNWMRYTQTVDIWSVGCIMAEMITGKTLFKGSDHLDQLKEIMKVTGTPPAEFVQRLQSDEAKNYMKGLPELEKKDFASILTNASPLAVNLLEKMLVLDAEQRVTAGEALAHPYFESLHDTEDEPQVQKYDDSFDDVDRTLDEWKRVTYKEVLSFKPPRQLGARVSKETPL

[2] = target: SRSF protein kinase 1 (Homo sapiens) (UniProt Q96SB4); details: at 0.1 µM
SRSF protein kinase 1 (Homo sapiens), sequence (Q96SB4 whole entry, canonical isoform): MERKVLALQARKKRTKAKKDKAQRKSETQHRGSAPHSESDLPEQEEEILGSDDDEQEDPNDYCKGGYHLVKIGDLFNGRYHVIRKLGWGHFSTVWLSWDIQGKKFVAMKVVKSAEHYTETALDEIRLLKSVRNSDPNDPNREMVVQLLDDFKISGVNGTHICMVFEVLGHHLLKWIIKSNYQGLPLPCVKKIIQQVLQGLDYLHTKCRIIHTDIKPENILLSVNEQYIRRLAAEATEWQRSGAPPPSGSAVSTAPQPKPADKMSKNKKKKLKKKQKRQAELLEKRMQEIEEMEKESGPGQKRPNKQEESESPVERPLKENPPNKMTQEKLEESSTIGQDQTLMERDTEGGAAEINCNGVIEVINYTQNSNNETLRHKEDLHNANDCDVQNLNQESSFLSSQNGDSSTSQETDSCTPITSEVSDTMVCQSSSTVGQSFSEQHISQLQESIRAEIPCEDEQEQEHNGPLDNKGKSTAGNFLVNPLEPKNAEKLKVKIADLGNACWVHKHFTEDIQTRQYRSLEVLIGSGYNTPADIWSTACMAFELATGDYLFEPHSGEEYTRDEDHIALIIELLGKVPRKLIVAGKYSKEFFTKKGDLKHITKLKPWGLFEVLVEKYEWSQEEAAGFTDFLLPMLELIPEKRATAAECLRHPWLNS

[3] = target: SRSF protein kinase 1 (Homo sapiens) (UniProt Q96SB4); details: at 1 µM
[4] = target: Phosphatidylinositol 4,5-bisphosphate 3-kinase catalytic subunit alpha isoform (Homo sapiens) (UniProt P42336); details: at 0.1 µM
Phosphatidylinositol 4,5-bisphosphate 3-kinase catalytic subunit alpha isoform (Homo sapiens), sequence (P42336 whole entry, canonical isoform): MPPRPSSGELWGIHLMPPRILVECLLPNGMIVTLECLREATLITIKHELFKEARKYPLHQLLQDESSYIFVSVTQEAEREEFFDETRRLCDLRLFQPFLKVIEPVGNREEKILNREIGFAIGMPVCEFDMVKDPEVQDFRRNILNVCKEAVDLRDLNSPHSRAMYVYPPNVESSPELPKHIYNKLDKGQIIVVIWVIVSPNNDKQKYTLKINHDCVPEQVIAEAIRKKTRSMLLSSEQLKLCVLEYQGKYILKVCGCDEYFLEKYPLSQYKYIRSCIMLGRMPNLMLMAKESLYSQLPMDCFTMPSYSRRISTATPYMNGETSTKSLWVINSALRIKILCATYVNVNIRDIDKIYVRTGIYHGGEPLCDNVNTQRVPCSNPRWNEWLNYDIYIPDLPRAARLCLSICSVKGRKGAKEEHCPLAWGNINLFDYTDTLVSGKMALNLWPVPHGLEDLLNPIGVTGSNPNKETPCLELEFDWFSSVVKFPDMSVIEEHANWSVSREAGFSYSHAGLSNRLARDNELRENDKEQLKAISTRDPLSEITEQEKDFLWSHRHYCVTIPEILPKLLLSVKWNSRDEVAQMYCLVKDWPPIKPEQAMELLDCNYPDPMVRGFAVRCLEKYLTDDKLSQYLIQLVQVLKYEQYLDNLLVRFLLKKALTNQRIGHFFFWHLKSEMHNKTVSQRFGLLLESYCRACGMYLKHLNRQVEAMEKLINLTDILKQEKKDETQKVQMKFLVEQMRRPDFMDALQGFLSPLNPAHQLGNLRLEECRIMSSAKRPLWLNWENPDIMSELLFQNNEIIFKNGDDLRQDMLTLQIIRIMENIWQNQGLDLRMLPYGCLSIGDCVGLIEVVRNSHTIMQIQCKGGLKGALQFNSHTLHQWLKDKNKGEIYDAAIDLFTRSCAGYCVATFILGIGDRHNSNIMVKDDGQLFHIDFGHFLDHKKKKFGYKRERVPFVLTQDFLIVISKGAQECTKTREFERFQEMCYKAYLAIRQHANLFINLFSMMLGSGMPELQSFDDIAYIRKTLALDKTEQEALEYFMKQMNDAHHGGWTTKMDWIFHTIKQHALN

[5] = target: Phosphatidylinositol 4,5-bisphosphate 3-kinase catalytic subunit alpha isoform (Homo sapiens) (UniProt P42336); details: at 1 µM
[6] = target: T2, Phosphatidylinositol 4,5-bisphosphate 3-kinase catalytic subunit delta isoform (Homo sapiens) (UniProt O00329); details: at 0.1 µM
T2 sequence (whole entry): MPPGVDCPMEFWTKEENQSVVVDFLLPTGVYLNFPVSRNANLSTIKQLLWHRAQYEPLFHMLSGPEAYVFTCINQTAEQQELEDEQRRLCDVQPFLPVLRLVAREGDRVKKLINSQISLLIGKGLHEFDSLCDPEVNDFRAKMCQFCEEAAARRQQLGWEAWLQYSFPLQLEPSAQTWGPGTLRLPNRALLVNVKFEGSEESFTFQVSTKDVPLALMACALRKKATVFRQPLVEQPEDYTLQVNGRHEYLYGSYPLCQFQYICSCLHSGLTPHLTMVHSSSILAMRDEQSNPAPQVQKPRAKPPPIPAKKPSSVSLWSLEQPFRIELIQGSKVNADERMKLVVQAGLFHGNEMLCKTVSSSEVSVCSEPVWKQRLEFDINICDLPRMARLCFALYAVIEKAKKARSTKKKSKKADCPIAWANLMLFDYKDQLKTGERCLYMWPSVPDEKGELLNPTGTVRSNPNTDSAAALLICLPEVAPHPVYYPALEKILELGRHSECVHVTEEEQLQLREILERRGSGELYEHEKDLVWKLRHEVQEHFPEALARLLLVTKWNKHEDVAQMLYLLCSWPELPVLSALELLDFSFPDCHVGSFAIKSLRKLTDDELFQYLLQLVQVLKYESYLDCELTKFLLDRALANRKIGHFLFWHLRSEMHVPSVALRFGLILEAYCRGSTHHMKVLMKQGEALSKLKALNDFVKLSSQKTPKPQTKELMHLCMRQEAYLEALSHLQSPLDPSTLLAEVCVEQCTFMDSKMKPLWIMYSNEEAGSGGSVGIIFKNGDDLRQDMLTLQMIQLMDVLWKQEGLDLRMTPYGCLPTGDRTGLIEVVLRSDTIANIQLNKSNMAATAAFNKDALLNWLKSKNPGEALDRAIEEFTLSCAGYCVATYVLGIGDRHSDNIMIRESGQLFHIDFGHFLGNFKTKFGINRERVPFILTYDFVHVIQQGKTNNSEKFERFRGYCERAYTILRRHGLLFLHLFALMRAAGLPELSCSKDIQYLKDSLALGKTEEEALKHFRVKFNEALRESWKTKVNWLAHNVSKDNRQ

[7] = target: T2, Phosphatidylinositol 4,5-bisphosphate 3-kinase catalytic subunit delta isoform (Homo sapiens); details: at 1 µM
[8] = target: Phosphatidylinositol 4-kinase beta (Homo sapiens) (UniProt Q9UBF8); details: at 0.1 µM
Phosphatidylinositol 4-kinase beta (Homo sapiens), sequence (Q9UBF8 2-816 limits assumed): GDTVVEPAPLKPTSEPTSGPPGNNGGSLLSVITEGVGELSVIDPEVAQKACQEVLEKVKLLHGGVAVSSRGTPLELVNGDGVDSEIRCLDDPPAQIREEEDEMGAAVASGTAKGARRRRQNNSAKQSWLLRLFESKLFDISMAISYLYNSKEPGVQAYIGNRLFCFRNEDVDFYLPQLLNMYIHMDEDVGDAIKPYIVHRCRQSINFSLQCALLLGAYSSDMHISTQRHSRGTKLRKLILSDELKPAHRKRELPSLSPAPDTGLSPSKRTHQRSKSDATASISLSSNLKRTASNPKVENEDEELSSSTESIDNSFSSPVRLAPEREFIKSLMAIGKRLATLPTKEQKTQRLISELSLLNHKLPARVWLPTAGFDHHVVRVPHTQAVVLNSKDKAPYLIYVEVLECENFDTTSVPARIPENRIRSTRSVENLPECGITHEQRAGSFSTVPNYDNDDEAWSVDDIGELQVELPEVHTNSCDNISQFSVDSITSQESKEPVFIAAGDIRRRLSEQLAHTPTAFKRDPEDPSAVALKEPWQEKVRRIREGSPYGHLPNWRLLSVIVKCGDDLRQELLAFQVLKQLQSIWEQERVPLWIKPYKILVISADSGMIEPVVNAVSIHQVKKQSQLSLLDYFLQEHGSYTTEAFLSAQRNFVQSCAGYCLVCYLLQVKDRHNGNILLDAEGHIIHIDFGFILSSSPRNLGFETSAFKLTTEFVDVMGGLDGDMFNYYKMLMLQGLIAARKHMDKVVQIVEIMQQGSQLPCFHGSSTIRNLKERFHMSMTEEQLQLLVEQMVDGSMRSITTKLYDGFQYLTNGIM

[9] = target: Phosphatidylinositol 4-kinase beta (Homo sapiens) (UniProt Q9UBF8); details: at 1 µM
[10] = target: Sphingosine kinase 1 (Homo sapiens) (UniProt Q9NYA1); details: at 0.1 µM
Sphingosine kinase 1 (Homo sapiens), sequence (Q9NYA1 whole entry): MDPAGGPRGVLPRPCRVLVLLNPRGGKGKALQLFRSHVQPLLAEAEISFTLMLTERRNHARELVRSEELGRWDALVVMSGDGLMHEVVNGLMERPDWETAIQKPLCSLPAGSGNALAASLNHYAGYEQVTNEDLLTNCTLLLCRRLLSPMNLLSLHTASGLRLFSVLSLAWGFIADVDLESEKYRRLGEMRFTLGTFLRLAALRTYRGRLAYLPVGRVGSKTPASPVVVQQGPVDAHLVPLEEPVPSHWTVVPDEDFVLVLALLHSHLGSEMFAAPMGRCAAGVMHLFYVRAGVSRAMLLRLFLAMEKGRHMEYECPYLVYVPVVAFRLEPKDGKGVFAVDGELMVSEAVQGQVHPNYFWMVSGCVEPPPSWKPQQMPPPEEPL

[11] = target: Sphingosine kinase 1 (Homo sapiens) (UniProt Q9NYA1); details: at 1 µM
[12] = target: T3, Sphingosine kinase 2 (Homo sapiens) (UniProt Q9NRA0); details: at 0.1 µM
T3 sequence (whole entry): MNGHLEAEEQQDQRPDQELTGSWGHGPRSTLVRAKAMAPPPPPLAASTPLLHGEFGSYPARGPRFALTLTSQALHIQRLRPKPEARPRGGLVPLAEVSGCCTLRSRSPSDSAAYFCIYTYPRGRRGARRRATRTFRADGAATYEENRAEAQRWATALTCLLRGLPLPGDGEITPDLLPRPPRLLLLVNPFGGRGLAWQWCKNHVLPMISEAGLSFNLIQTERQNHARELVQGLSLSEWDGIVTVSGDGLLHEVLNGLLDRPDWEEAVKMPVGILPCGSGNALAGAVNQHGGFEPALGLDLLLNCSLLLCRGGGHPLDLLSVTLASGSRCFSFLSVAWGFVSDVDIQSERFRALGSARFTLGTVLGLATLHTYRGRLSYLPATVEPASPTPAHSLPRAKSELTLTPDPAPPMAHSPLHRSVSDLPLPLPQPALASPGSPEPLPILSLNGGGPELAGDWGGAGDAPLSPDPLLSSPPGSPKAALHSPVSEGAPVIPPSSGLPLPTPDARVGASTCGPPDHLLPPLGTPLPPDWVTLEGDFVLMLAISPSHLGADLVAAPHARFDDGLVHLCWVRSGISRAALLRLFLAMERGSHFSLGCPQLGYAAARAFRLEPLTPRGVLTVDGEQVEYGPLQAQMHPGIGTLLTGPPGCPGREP

[13] = target: T3, Sphingosine kinase 2 (Homo sapiens); details: at 1 µM
[14] = target: Casein kinase II subunit alpha (Homo sapiens) (UniProt P68400); details: at 0.1 µM
Casein kinase II subunit alpha (Homo sapiens), sequence (P68400 whole entry, looked up): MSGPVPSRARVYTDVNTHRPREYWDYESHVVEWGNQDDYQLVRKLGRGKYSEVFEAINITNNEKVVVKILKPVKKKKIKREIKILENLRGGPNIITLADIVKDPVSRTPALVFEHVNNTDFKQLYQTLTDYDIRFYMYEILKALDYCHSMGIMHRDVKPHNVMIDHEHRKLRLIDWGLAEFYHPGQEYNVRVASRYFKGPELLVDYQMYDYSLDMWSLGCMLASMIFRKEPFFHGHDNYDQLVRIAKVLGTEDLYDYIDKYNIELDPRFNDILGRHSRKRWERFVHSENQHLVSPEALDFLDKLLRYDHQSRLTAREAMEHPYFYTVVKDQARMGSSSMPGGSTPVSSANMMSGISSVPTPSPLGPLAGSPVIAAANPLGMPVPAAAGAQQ

[15] = target: Casein kinase II subunit alpha (Homo sapiens) (UniProt P68400); details: at 1 µM
[16] = target: T4, Inhibitor of nuclear factor kappa-B kinase subunit alpha (Homo sapiens) (UniProt O15111); details: at 0.1 µM
T4 sequence (whole entry): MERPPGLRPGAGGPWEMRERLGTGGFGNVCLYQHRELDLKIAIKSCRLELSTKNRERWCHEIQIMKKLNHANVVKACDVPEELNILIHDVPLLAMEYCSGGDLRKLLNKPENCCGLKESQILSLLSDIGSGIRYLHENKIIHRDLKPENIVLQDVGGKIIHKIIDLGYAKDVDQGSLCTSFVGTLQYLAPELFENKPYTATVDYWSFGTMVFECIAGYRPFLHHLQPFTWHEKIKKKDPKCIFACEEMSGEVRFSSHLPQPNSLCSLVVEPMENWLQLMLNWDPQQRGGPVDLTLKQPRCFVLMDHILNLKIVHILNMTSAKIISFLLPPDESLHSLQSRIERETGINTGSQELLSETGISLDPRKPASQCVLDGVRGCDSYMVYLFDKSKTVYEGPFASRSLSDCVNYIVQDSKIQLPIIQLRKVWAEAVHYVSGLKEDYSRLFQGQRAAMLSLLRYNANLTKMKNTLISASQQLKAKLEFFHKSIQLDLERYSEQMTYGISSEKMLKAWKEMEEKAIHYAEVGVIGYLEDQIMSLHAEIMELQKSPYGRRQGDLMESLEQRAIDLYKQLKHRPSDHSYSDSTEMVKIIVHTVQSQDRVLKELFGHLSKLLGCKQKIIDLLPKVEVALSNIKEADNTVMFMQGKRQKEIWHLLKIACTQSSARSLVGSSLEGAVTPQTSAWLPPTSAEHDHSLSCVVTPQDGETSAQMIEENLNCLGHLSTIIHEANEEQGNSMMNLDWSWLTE

[17] = target: T4, Inhibitor of nuclear factor kappa-B kinase subunit alpha (Homo sapiens); details: at 1 µM
[18] = target: T5, Inhibitor of nuclear factor kappa-B kinase subunit beta (Homo sapiens) (UniProt O14920); details: at 0.1 µM
T5 sequence (whole entry): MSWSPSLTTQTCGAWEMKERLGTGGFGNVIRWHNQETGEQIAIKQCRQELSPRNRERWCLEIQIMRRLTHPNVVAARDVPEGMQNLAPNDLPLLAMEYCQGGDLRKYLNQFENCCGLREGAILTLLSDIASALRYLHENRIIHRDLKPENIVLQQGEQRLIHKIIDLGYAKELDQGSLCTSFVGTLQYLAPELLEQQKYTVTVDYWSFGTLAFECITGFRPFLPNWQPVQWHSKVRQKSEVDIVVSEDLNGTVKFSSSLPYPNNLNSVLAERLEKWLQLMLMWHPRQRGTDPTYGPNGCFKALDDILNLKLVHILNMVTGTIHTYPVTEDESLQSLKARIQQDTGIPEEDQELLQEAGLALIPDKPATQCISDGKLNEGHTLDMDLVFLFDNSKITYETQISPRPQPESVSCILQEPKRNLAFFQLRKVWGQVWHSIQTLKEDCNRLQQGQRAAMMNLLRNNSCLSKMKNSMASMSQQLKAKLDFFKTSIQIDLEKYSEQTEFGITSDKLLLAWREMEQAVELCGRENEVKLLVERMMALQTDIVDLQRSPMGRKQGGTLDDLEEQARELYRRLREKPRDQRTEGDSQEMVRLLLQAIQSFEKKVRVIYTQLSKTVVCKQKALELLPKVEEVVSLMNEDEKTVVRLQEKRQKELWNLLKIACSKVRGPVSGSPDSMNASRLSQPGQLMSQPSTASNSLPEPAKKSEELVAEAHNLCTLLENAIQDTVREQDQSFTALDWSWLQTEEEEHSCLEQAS

[19] = target: T5, Inhibitor of nuclear factor kappa-B kinase subunit beta (Homo sapiens); details: at 1 µM
[20] = target: T6, Inhibitor of nuclear factor kappa-B kinase subunit epsilon (Homo sapiens) (UniProt Q14164); details: at 0.1 µM;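 note: mean inhibition of IKKε reported, from the GSK PKIS dataset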
T6 sequence (whole entry): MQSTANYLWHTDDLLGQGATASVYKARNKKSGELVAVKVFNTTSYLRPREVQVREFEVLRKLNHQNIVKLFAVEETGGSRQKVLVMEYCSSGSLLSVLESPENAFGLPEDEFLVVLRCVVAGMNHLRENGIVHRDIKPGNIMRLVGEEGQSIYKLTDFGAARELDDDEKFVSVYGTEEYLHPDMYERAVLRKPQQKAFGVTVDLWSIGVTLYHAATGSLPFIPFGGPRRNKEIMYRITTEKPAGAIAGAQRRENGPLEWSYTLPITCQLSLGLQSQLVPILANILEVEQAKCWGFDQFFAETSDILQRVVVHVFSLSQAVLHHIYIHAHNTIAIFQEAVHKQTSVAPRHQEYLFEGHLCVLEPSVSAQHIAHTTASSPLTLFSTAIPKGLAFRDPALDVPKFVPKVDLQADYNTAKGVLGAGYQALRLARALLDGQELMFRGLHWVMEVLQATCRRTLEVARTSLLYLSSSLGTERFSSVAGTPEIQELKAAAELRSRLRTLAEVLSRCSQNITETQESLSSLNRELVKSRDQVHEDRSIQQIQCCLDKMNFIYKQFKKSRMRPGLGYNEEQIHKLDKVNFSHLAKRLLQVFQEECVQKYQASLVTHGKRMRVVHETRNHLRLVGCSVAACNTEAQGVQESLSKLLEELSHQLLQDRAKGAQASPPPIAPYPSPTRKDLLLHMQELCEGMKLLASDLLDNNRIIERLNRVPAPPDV

Structure (SMILES) | inhibition [1] | inhibition [2] | inhibition [3] | inhibition [4] | inhibition [5] | inhibition [6] | inhibition [7] | inhibition [8] | inhibition [9] | inhibition [10] | inhibition [11] | inhibition [12] | inhibition [13] | inhibition [14] | inhibition [15] | inhibition [16] | inhibition [17] | inhibition [18] | inhibition [19] | inhibition [20]
CS(=O)(=O)CCNCc1ccc(-c2ccc3ncnc(Nc4ccc(OCc5ccccc5)cc4)c3c2)o1 | 2.57% | -2.16% | -2.56% | 2.93% | 4.79% | 0.74% | 2.65% | 0.91% | 0.45% | -0.6% | -3.83% | -0.85% | 0.16% | 9.29% | 3.86% | 4.92% | 3.98% | 5.26% | 5.3% | 5.66%
CN1CCC(n2cnc(-c3ccc(F)cc3)c2-c2ccnc(NCCO)n2)CC1 | 3.15% | -1.01% | 3.27% | 3.91% | 2.41% | 1.87% | 2.25% | -3.16% | 4.51% | 9.04% | -1.28% | 0.37% | -1.92% | 4.78% | 13.2% | 2.6% | 6.82% | 5.84% | 6.36% | 7.53%
Nc1nccc(-c2c(-c3ccc(F)cc3)ncn2C2CCNCC2)n1 | – | 1.49% and -1% | -0.09% and 0.83% | -3.2% and 3.79% | 1.34% and 1.58% | -0.68% and 4.92% | 6.51% and 6.41% | 0.69% and 2.98% | -2.46% and -0.82% | -0.52% and 0.67% | 5.1% and -0.03% | 0.57% and 0.62% | 1.73% and 0.57% | 0.26% and 2.91% | 18% and 2.93% | 5.16% and -0.81% | 8.44% and 4.4% | -3.54% and 0.6% | -2.15% and 0.23% | -4.18% and 0.25%
NS(=O)(=O)c1ccc(N/N=C2\C(=O)Nc3ccc(C(=O)NCc4ccncc4)cc32)cc1 | 2.56% | -1.11% | 2.06% | 0.9% | 0.8% | 0.21% | 0.37% | -0.51% | -0.17% | -0.37% | 0.35% | 2.9% | -0.04% | 4.7% | 13.1% | 2.72% | 0.67% | 5.86% | 5.23% | 14.4%
